# RORgamma inh = blocks mouse ROR gamma transcriptional activity. Potency, µM (top dose mostly 53.6 µM), inactives show top-dose activity change, negative = inhibition, actives largely listed as inhibitors. P51450. Drosophila S2 Gal4-RORgamma UAS-luciferase reporter, 20 h. actives 5.4% (n = 310,000); further: potency means the concentration at half of the fitted maximal effect; on the % scale 0 is the no-effect control and ±100 the full control effect; nearly all actives have a fitted effect of over 60% in size
#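 In this cell-based reporter format, copper sulfate (700 uM final) drives Gal4–ROR gamma fusion expression from a metallothionein promoter in Drosophila Schneider cells; compounds preincubated 1 hr, reporter read after 20 hr at ambient temperature.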
# p53 reactivator = restores transcriptional activity of mutant p53. Potency, µM (doses to about 92.2 µM), for the others: at the top dose activity change, positive = activation, most hits filed as activators. H1299 p53-A138V BP100-luciferase reporter, luminescence, 24 h. actives 0.063% (n = 320,000); further: potency means the concentration at half of the fitted maximal effect; % of control where 0% means no effect; nearly all actives have a fitted effect of over 45% in size
#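 H1299 (p53-null), stable ts p53-A138V + BP100-Luc; 1000 cells/well, Opti-MEM/10% FBS; cpd 4 pt, 1:5; 24 h, 37 deg C, 5% CO2; detection reagent 10 min RT; luminescence.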
# CtBP-E1A inh = inhibitors of CtBP/E1A interaction. activity change, % (no concentration beside the values). AID 651724. AlphaScreen GST-E1A/His-CtBP binding, 1536-well; stronger effect = lower value. actives 0.49% (n = 340,000); in the data active means activity change below about -65%; inconclusive means mostly about -30% to -63%; further: on the % scale 0 is the no-effect control and ±100 the full control effect
#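 GST-E1A and His-tagged CtBP (125 nM each as 5X stock) were preincubated with pin-transferred compound for 2 h at 37 °C in the dark, then glutathione donor and nickel acceptor beads were added for 1 h before AlphaScreen reading.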
# Six1-Eya2 inh = Six1/Eya2 interaction inhibition | actives 0.56% (n = 360,000) | AlphaScreen GST-Six1/His-Eya2 binding, biochemical; stronger effect = lower value | activity change, % (no concentration beside the values) | Q15475+O00167; in the data active means activity change below about -65%; inconclusive means mostly about -30% to -63%; further: on the % scale 0 is the no-effect control and ±100 the full control effect
# Target sequence (O00167 whole entry, looked up): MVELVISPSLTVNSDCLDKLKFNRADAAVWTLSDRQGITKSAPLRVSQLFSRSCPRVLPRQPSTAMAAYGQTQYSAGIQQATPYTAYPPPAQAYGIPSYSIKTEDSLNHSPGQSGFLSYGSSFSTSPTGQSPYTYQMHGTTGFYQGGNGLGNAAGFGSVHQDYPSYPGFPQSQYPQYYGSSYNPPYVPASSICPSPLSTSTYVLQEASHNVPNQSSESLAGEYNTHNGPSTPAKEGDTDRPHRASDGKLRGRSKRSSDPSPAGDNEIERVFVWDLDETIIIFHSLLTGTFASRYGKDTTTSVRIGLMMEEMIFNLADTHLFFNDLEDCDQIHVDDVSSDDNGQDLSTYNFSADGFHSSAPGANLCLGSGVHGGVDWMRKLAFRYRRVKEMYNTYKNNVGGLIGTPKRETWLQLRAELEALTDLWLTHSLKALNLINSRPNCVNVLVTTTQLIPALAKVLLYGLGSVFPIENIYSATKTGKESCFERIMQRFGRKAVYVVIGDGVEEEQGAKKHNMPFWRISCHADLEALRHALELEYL
# Target sequence (Q15475 whole entry, looked up): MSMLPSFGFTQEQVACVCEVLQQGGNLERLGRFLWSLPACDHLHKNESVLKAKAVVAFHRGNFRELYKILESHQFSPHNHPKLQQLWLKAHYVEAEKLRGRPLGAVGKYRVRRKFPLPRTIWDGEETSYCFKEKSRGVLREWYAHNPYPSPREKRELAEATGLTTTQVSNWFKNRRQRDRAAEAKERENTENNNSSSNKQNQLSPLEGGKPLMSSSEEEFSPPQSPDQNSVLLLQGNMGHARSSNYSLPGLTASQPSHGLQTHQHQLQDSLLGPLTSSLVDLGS
#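 AlphaScreen with GST-Six1 and His-Eya2 (5X mix: 250 nM and 500 nM), glutathione donor and nickel acceptor beads; buffer 50 mM Tris pH 8.0, 300 mM NaCl, 1 mM TCEP; 1 h at 37 C in the dark.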
# VP16 counter = inhibits Gal4-VP16 luciferase reporter, ROR gamma counter-screen. Drosophila S2 Gal4-VP16 UAS-luciferase, luminescence, 20 h. Potency, µM (doses to about 53.6 µM), for inactives: at the top dose activity, negative = inhibition, usual class: inhibitors. actives 3.5% (n = 310,000). AID 2546;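 further: Gal4-VP16 expression switched on by copper sulfate through the metallothionein promoter; potency means the concentration at half of the fitted maximal effect; on the % scale 0 is the no-effect control and ±100 the full control effect; nearly all actives have a fitted effect of over 50% in size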
# * marks the source's active call; other numbers are inactive results; ? = inconclusive; . = no result given; [ ] = remark or other dose. Only some compounds are listed: those with a hit (about 5.4% of all), similar ones and a draw of the others. Unless noted, the call rests on the fitted dose curve; in most records, active means well fitted curve in the direction sought with a large enough effect; inconclusive means small, poorly fitted or top-dose-only effect, or another doubt; inactive means no such curve, though single readings can be large; an effect the other way counts as inactive or inconclusive.
SMILES,RORgamma inh,p53 reactivator,CtBP-E1A inh,Six1-Eya2 inh,VP16 counter
CCOC(=O)c1ccc(NC(=O)c2nc[nH]c2C(=O)NCCCNC(=O)c2[nH]cnc2C(=O)Nc2ccc(C(=O)OCC)cc2)cc1,.,7%,5,3,.
Cn1cccc1/C=C1\SC(=S)N(NC(=O)c2ccc(F)cc2)C1=O,30%,-2%,?,?,16µM*
NC(=O)COC(=O)CCCSc1nc2ccccc2s1,7.9µM*,-3%,10,1,13µM*
CCN1CCN(c2c(/C=C3\SC(=S)N(Cc4ccco4)C3=O)c(C)c(C#N)c(=O)n2C)CC1,7.1µM*,-3%,-4,-7,?
S=C(Nc1ccccc1)Nc1ccc(OCc2ccc(Cl)cc2Cl)cc1,1.4µM*,-22%,5,8,7.1µM*
C[C@H]1/C=C\CC(=O)OC[C@H](C)C(=O)N2CCC[C@@H]2C(=O)OC1,-6%[10 µM],.,.,.,12%[10 µM]
COc1ccc(C2CC(C(F)(F)F)n3nc(C(=O)NCc4c(C)nn(C)c4C)c(Cl)c3N2)cc1 (stereo not drawn),-3%,7%,-1,-1,22µM*
COc1ccc(Cc2n[nH]c(=S)n2Cc2ccccc2)cc1Cl,-5%,-3%,-2,-3,-3%
CCc1cc2c(c(CC)n1)CCC(=O)N2Cc1ccc(-c2ccccc2-c2nn[nH]n2)cc1,22%,.,.,.,-3%
CCn1c2ccccc2c2cc(/C=N/NC(=O)c3ccccc3)ccc21,8.9µM*,0%,-7,-4,?
O=C(NC(=S)Nc1ccc(Oc2ccc(Cl)cc2)cc1)c1ccccc1,3.5µM*,-6%,0,-16,7.9µM*
CCCSc1nnc(CNC(=O)C23CC4CC(CC(C4)C2)C3)n1Cc1ccccc1,-4%,-10%,-13,-4,-5%
N#CC1=C(S)N(c2ccc(F)cc2)C2(CCCCC2)NC1=O,?,16%,0,4,-79%
Fc1ccc(CN2CCCN(C(=S)Nc3ccc(F)cc3)CC2)cc1,-23%,-5%,2,-4,6%
COc1cc2[nH]c(=S)nc(NCCc3ccc(C)cc3)c2cc1OC,0.89µM*,1%,-87*,?,6.3µM*
C/C(=N/NC(=O)c1ccccn1)c1ccncc1,-24%,?,-29,?,-12%
COc1ccc2nc(N/C(N)=N/C(=S)Nc3c(C)cccc3C)nc(C)c2c1,16%,15%,.,-27,-6%
C/C(=N\NC(=S)Nc1cc(S(=O)(=O)N2CCOCC2)ccc1Cl)c1ccc(N2CCOCC2)cc1,2.8µM*,0%,-21,-1,11µM*
CC(C)Cn1c(N)c(C(=O)COC(=O)CCNS(=O)(=O)c2ccccc2)c(=O)n(C)c1=O,.,-3%,-20,-3,.
Cc1ccc2c(c1)c(N=NC(N)=S)c(O)n2Cc1ccccc1,1.6µM*,3%,9,3,2.5µM*
CCSCc1nc2ccccn2c1Br,-8%,3%,.,-8,5%
O=C(CC1S/C(=N/N=C/c2ccco2)NC1=O)Nc1cccc(Cl)c1Cl (stereo not drawn),20µM*,0%,?,-6,?
O=C(c1cc(COc2ccc3ncccc3c2)on1)N1CCC[C@H]1CO,?,27%,2,-2,5µM*
C/C(=N\NC(=O)c1ccccc1N)c1ccc(NC(=O)Cc2ccccc2)cc1,7%,?,3,-15,0%
Cc1ccc(/C=C2\SC(=S)N(CCCC(=O)NNC(=O)c3ccccc3O)C2=O)cc1,1.6µM*,-11%,.,-2,2.8µM*
SMILES,RORgamma inh,p53 reactivator,CtBP-E1A inh,Six1-Eya2 inh,VP16 counter
S=c1[nH]c2ccc(Cl)cc2[nH]1,-3%,2%,3,0,7%
N/C(=N\OC(=O)c1cccc(F)c1)c1ccccn1,?,3%,.,-4,?
CC(Cc1cccs1)NC(=S)Nc1ccccc1 (stereo not drawn),4.5µM*,21%,0,0,7.1µM*
S=c1[nH]c2cc(Cl)ccc2s1,13µM*,7%,5,5,?
COc1ccc(OC)c(-c2ccc(C(=O)O)o2)c1,3%[96.6 µM],.,.,.,9%[96.6 µM]
CCCc1ccc(OC(=O)c2ccc(O)cc2Cl)cc1,0.89µM*,?,10,6,4µM*
COc1cc(CN2CCNC(=O)C2CC(=O)O)cc(OC)c1 (stereo not drawn),-2%,1%,-3,-4,-14%
O=C(NC(=S)N1CCN(c2ccc(F)cc2)CC1)c1ccccc1,.,.,-9,-3,.
CC1=NN(C(=O)Cc2ccc([N+](=O)[O-])cc2)C(O)(c2cccnc2)C1 (stereo not drawn),14µM*,-2%,-5,2,-6%[0.365 µM]
COCCn1c(C)cc(C(=O)CSc2cc(C)c3ccc(OC)cc3n2)c1C,6.3µM*,-9%,?,-25,2.2µM*
COc1ccccc1-n1cc(-c2ccccc2)[nH]c1=S,4µM*,0%,.,-9,20µM*
O=c1oc2ccccc2c(O)c1C=Nc1cccnc1,-11%,-1%,1,2,18%
CCC(=O)OCCNc1cc(Sc2nc3ccccc3s2)c2nonc2c1[N+](=O)[O-],-37%,-15%,0,-5,4.5µM*
CCOC(=O)C(NC(=O)c1ccccc1)(OCc1ccc(F)cc1)C(F)(F)F (stereo not drawn),1%,-2%,-3,1,-3%
COc1cccc(CN(C)C(=S)Nc2cccc(C)c2)c1,11µM*,-1%,2,0,?
CCOC(=O)N1CCN(C(=S)NC(=O)c2ccnn2C)CC1,?,-10%,1,1,32µM*
